# Results reported in PubChem BioAssay.
# Values joined by “and” are separate entries in the source; they are usually repeats but may differ in a detail not shown here. Equal values may be shown once. Inconclusive results are not listed. Active and inactive are the calls of the source.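 Rule for the calls, unless noted: active = normalized viability below 100% at a tested concentration; inactive = the rest.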
# What was measured:
# [1] = viability loss in pontine glioma line – cell-based, SU-DIPG-XVII, MIPE5.0, CellTiter-Glo, qHTS, dose response (AID 1347060; cut-off not given, nearly all actives have AC50 up to about 26 µM;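 for AC50: cells exposed to compound for 48 hours before viability readout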); details: CellTiter-Glo ATP luminescence
# [2] = viability loss in pontine glioma line – cell-based, SU-DIPG-XXV, MIPE5.0, CellTiter-Glo, qHTS, dose response (AID 1347065; cut-off not given, nearly all actives have AC50 up to about 26 µM;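 note: cells exposed to compound for 48 hours before ATP readout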); details: CellTiter-Glo ATP luminescence
# [3] = viability loss in pontine glioma line – cell-based, SU-DIPG-XIII, MIPE5.0, CellTiter-Glo, qHTS, dose response (AID 1347064; cut-off not given, nearly all actives have AC50 up to about 23 µM); details: CellTiter-Glo ATP luminescence
# [4] = growth inhibition of DIPG cells – cell-based, MIPE5.0 library, qHTS (AID 1347068; cut-off not given, nearly all actives have IC50 up to about 30 µM); details: SU-DIPG-XXV viability
# [5] = compounds altering circadian rhythm period length – cell-based, LOPAC library, luminescence reporter (AID 2774; call rule not given here;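 note: values are relative to mean of DMSO wells on each plate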); details: circadian reporter cells, at 7 µM, actives lie on both sides
# [6] = compounds altering viability of human ES cells (AID 493140; call rule not given here;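 note: cells exposed to compounds for four days before counting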); details: human embryonic stem cell survival screen; stronger effect = higher value
# [7] = P. berghei load reduction in hepatocytes – cell-based, HepG2, luciferase luminescence, HepG2 viability, primary screen (AID 624349; in the data active = parasite load remaining mostly below about 12%, no sharp cut-off; inactive = mostly above about 10%;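 note: 100% = mean of DMSO negative control wells on the same plate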); details: P. berghei liver stage in HepG2, luciferase luminescence, concentration not given here; parasite load remaining: stronger effect = lower value; viability: measured here: HepG2 viability without parasites
# [8] = tested on: Hepatitis C virus NS3 helicase; test: blockers of NS3h binding to ssDNA – biochemical, fluorescence polarization, LOPAC1280 library, primary screen (AID 687035; in the data active = inhibition above about 37%); details: Purified HCV NS3 helicase, Cy5-dT15 ssDNA binding fluorescence polarization; stronger effect = higher value; concentration not given here
# [9] = compounds altering Cy5-DNA-NS3h complex signal – biochemical, LOPAC1280, artefact control for HCV NS3 helicase inhibitor project (AID 687037; call rule not given here); details: Cy5-DNA-NS3h complex fluorescence interference counterscreen
# [10] = JHH-DIPG-1 glioma cell viability, MIPE5.0 library, CellTiter-Glo luminescence, qHTS (AID 1347067; cut-off not given, nearly all actives have AC50 up to about 26 µM;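 note: cells exposed to compound for 48 hours before readout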); details: JHH-DIPG-1 glioma viability, CellTiter-Glo ATP luminescence
# [11] = viability loss with induced miR-34 in A549 – imaging, A549 dox-inducible miR-34, nuclei and caspase counts, primary screen (AID 1347080;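 active = compounds whose cell count with miR-34 switched on is under 0.7 times the count with it off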); details: A549 miR-34 inducible, Hoechst nuclei count, 48 h
# [12] = chitosan synthesis blockers in C. neoformans – flow cytometry, Cibacron Brilliant Red staining (AID 1347148; call rule not given here;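 note: compound exposure lasted three days at 37 degrees C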); details: Cryptococcus neoformans chitosan, stronger effect = lower value; at 10 µM unless noted
# [13] = blockers of cellular phospholipid synthesis – cell-based, LOPAC library, screen 4, primary screen (AID 1347384; call rule not given here); details: animal cells, phospholipid biosynthesis inhibition screen; at 10 µM
# [14] = galactose survival enhancers in mitochondrial complex I cybrids – cell-based, galactose medium, ATP luminescence, primary screen (AID 1645843;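 active = z-score of at least 1.8 in each of two replicates, scored against plate mean and spread of sample wells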;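 note: positive z means more ATP and so rescue of galactose-driven cybrid death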); details: complex I mutant cybrid cells, 72 h, stronger effect = higher value
# [15] = MELAS cybrid and Rieske KO viability enhancers – cell-based, MELAS cybrids, Rieske KO mouse fibroblasts, CellTiter-Glo, primary screen (AID 1508586;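 active = mean z-score across replicates of 1.96 or higher in either the MELAS or the Rieske mutant cell line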;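 note: z relative to plate mean and SD of compound and empty wells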); details: low glucose
# [16] = drug combination growth inhibition, ovarian cancer – cell-based, oncology-focused library, rucaparib conditional, profiling panel (AID 1508598); details: patient-derived ovarian cancer cells, CellTiter-Glo viability, 144 h, stronger effect = lower value
# [17] = stronger effect = lower value, cell number ratio, induced over uninduced
# [18] = measured here: relative caspase fold change +Dox/-Dox
# [19] = measured here: total cells with miR-34 induction, stronger effect = lower value
# [20] = measured here: total cells without miR-34 induction
# [21] = MELAS cybrid survival, CellTiter-Glo 48 h, stronger effect = higher value
# [22] = Rieske KO mouse fibroblast survival, CellTiter-Glo 72 h
structure (smiles),measurement,setting,value
CCN(CC)C(=O)Cc1csc(NS(=O)(=O)c2cccc(Cl)c2C)n1,outcome,[1],inactive
same,outcome,[2],inactive
Cc1cccc(Nc2nc(N[C@@H]3CCCC[C@@H]3N)ncc2C(N)=O)c1,AC50,[1],18600 nM (active)
same,AC50,[2],18600 nM (active)
Cc1ccc(C2=Nc3ccc(Cl)cc3OC2)cc1,outcome,[1],inactive
same,outcome,[3],inactive
same,outcome,[4],inactive
O=S(=O)(c1cccc2c(I)cccc12)N1CCCNCC1,period change,[5],0.03 h (inactive)
same,survival,[6],70.8 (inactive)
same,parasite load remaining,[7],33.8% (inactive)
same,viability,[7],77.3%
same,inhibition,[8],-1% (inactive)
same,fluorescence ratio (interference),[9],0.9 (inactive)
same,outcome,[1],inactive
same,outcome,[3],inactive
same,outcome,[10],inactive
same,fold change,[11]; [17],0.977 (inactive) and 0.963 (inactive)
same,fold change,[11]; [18],0.686 and 1.04
same,cell count,[11]; [19],7130 and 3010
same,cell count,[11]; [20],7300 and 3130
same,fold fluorescence,[12],13.8 [at 120.1 µM] (inactive)
same,outcome,[13],inactive
same,z-score,[14],-0.91 (inactive)
COc1ccc(Oc2cc(NCCC(F)(F)F)c3ncc(-c4ccc(C(=O)NC5CC5)c(C)c4)n3n2)c(F)c1F,AC50,[1],59 nM (active)
same,AC50,[2],372 nM (active)
NC1CCCN(c2c(/C=C3\SC(=O)NC3=O)cccc2-c2ccccc2)C1 (centres undefined),outcome,[1],inactive
same,outcome,[3],inactive
same,outcome,[10],inactive
same,outcome,[4],inactive
Cc1c(F)cc(C(=O)NC2CC2)cc1-c1ccc(C(=O)NCC(C)(C)C)cn1,outcome,[1],inactive
same,outcome,[3],inactive
same,outcome,[10],inactive
same,outcome,[4],inactive
same,fold change,[11]; [17],0.832 (inactive)
same,fold change,[11]; [18],0.447
same,cell count,[11]; [19],7400
same,cell count,[11]; [20],8890
same,z-score,[15]; [21],-0.46 (inactive)
same,z-score,[15]; [22],0.488
Cc1nc2ccc(-n3ncc(C(=O)c4cc5ccccc5[nH]4)c3N)cc2[nH]1,AC50,[1],468 nM (active)
same,AC50,[2],833 nM (active)
CC(C)N(C[C@H]1O[C@@H](n2cnc3c(N)ncnc32)[C@H](O)[C@@H]1O)C1CC(CCc2nc3ccc(C(C)(C)C)cc3[nH]2)C1 (some centres undefined),outcome,[1],inactive
same,outcome,[3],inactive
same,outcome,[10],inactive
same,outcome,[4],inactive
CN1C(=O)c2sccc2N(C)c2nc(Nc3ccc(S(N)(=O)=O)cc3)ncc21,AC50,[1],14800 nM (active)
same,AC50,[2],3720 nM (active)
Cn1cc(-c2ccc3c(c2)CCN3C(=O)Cc2cccc(C(F)(F)F)c2)c2c(N)ncnc21,outcome,[1],inactive
same,outcome,[3],inactive
same,outcome,[10],inactive
same,outcome,[4],inactive
same,fold change,[11]; [17],0.811 (inactive)
same,fold change,[11]; [18],0.484
same,cell count,[11]; [19],4720
same,cell count,[11]; [20],5820
same,z-score,[15]; [21],-0.412 (inactive)
same,z-score,[15]; [22],-1.76
same,viability,"[16]; at 0.000305 µM, OCI-C5x cells, with rucaparib 10 µM, 100% = cells with rucaparib alone",120% (inactive)
same,viability,"[16]; at 0.000305 µM, OCI-C5x cells, without rucaparib",118% (inactive)
same,viability,"[16]; at 0.000305 µM, OCI-P5x cells, with rucaparib 20 µM, 100% = cells with rucaparib alone",89.4% (active)
same,viability,"[16]; at 0.000305 µM, OCI-P5x cells, without rucaparib",96.4% (active)
same,viability,"[16]; at 0.00122 µM, OCI-C5x cells, with rucaparib 10 µM, 100% = cells with rucaparib alone",116% (inactive)
same,viability,"[16]; at 0.00122 µM, OCI-C5x cells, without rucaparib",114% (inactive)
same,viability,"[16]; at 0.00122 µM, OCI-P5x cells, with rucaparib 20 µM, 100% = cells with rucaparib alone",90.8% (active)
same,viability,"[16]; at 0.00122 µM, OCI-P5x cells, without rucaparib",99.7% (active)
same,viability,"[16]; at 0.00488 µM, OCI-C5x cells, with rucaparib 10 µM, 100% = cells with rucaparib alone",116% (inactive)
same,viability,"[16]; at 0.00488 µM, OCI-C5x cells, without rucaparib",115% (inactive)
same,viability,"[16]; at 0.00488 µM, OCI-P5x cells, with rucaparib 20 µM, 100% = cells with rucaparib alone",92.8% (active)
same,viability,"[16]; at 0.00488 µM, OCI-P5x cells, without rucaparib",101% (inactive)
same,viability,"[16]; at 0.0195 µM, OCI-C5x cells, with rucaparib 10 µM, 100% = cells with rucaparib alone",107% (inactive)
same,viability,"[16]; at 0.0195 µM, OCI-C5x cells, without rucaparib",114% (inactive)
same,viability,"[16]; at 0.0195 µM, OCI-P5x cells, with rucaparib 20 µM, 100% = cells with rucaparib alone",98% (active)
same,viability,"[16]; at 0.0195 µM, OCI-P5x cells, without rucaparib",107% (inactive)
same,viability,"[16]; at 0.0781 µM, OCI-C5x cells, with rucaparib 10 µM, 100% = cells with rucaparib alone",106% (inactive)
same,viability,"[16]; at 0.0781 µM, OCI-C5x cells, without rucaparib",113% (inactive)
same,viability,"[16]; at 0.0781 µM, OCI-P5x cells, with rucaparib 20 µM, 100% = cells with rucaparib alone",88% (active)
same,viability,"[16]; at 0.0781 µM, OCI-P5x cells, without rucaparib",101% (inactive)
same,viability,"[16]; at 0.313 µM, OCI-C5x cells, with rucaparib 10 µM, 100% = cells with rucaparib alone",109% (inactive)
same,viability,"[16]; at 0.313 µM, OCI-C5x cells, without rucaparib",125% (inactive)
same,viability,"[16]; at 0.313 µM, OCI-P5x cells, with rucaparib 20 µM, 100% = cells with rucaparib alone",79.9% (active)
same,viability,"[16]; at 0.313 µM, OCI-P5x cells, without rucaparib",107% (inactive)
same,viability,"[16]; at 1.25 µM, OCI-C5x cells, with rucaparib 10 µM, 100% = cells with rucaparib alone",123% (inactive)
same,viability,"[16]; at 1.25 µM, OCI-C5x cells, without rucaparib",144% (inactive)
same,viability,"[16]; at 1.25 µM, OCI-P5x cells, with rucaparib 20 µM, 100% = cells with rucaparib alone",74.9% (active)
same,viability,"[16]; at 1.25 µM, OCI-P5x cells, without rucaparib",109% (inactive)
same,viability,"[16]; at 5 µM, OCI-C5x cells, with rucaparib 10 µM, 100% = cells with rucaparib alone",7.91% (active)
same,viability,"[16]; at 5 µM, OCI-C5x cells, without rucaparib",79% (active)
same,viability,"[16]; at 5 µM, OCI-P5x cells, with rucaparib 20 µM, 100% = cells with rucaparib alone",53% (active)
same,viability,"[16]; at 5 µM, OCI-P5x cells, without rucaparib",69.3% (active)
